Screening results from PubChem BioAssay.
CYP2C19 inh: inhibitors of human CYP2C19; 96,000 tested, 21% active; CYP2C19 Supersomes, luciferin-H EGE luminescence, 30 min; AID 778; P33261; inhibition, % at 5 µM;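 active = CYP2C19 inhibition above a set limit at 5 µM in the primary screen, cut at about 50% in these data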;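 note: plate controls were negative control wells for no effect and 2.5 mM tranylcypromine positive control for full effect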
sEH inh: soluble epoxide hydrolase (human) inhibition; inhibition, % at 2 µM; recombinant human sEH enzymatic activity assay; P34913; 91,000 tested, 0.34% active; in the data active = inhibition above about 80%
CYP2C9 act: CYP2C9 (human) activation. recombinant CYP2C9, luciferin-H conversion, luminescence; stronger effect = higher value; factor 1 = untreated enzyme, 0 = blocked. AID 1024. activation factor at 5 µM. P11712. 96,000 tested, 1.4% active;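 active = activation factor of 2 or more for CYP2C9 at a 5 µM dose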;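 note: 0 = sulfaphenazole-blocked wells and 1 = vehicle-only wells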
Target sequence (P11712 whole entry, looked up): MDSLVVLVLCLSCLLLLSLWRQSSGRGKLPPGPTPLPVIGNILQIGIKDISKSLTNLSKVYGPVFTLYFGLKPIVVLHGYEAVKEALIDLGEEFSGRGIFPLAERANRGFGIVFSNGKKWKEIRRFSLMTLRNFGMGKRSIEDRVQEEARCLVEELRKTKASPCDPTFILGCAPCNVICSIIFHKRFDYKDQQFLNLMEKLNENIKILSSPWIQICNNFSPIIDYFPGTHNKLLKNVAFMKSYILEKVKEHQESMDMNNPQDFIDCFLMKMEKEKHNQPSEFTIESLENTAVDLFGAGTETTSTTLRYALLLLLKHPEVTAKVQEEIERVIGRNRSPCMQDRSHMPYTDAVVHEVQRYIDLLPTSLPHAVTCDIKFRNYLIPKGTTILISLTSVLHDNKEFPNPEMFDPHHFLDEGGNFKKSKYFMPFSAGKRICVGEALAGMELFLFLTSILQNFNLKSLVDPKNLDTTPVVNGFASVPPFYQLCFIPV
sEH activator: activators of human soluble epoxide hydrolase; activation, % at 2 µM; 91,000 tested, 0.04% active; purified human sEH enzymatic activity, activator screen; AID 717; in the data active = activation above about 37%
CYP2C19 act: increases human CYP2C19 enzyme activity. P33261. recombinant CYP2C19, luciferin-H EGE luminescence; stronger effect = higher value; 0 = fully inhibited enzyme, 1 = untreated enzyme. 96,000 tested, under 10 active. activation factor at 5 µM. AID 1025;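 active = activation factor of at least 2 at 5 µM in the primary screen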;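 note: 0 = wells with 2.5 mM tranylcypromine and 1 = vehicle-only wells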
CYP2C9 inhib: inhibitors of human CYP2C9 | CYP2C9 Supersomes, luciferin-H conversion, luminescence | 96,000 tested, 20% active | inhibition, % at 5 µM | AID 777;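 active = blocking of liver enzyme CYP2C9 beyond about 50% at 5 µM, limit read from the data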
* hit, by the source's call; . = no result given. Sampled rows, rich in hits. Any-hit rate of the full collection: about 27%.

SMILES | CYP2C19 inh | sEH inh | CYP2C9 act | sEH activator | CYP2C19 act | CYP2C9 inhib
CCCC(=O)n1nc(-c2ccco2)nc1N | 14 | 10 | 1 | -12 | 0.9 | 4
CC(=O)N1CCC(C(=O)Nc2ccccc2)(N(Cc2ccccc2)C(=O)c2cccnc2)CC1 | 1 | . | 1 | . | 1 | -3
COc1cccc(Nc2c(F)c(OC)c(F)c(F)c2C(=O)O)c1 | -9 | -1 | 0.8 | 1 | 1.1 | 23
CC(/C=N\Nc1nnc2c(n1)[nH]c1c(C)cccc12)=C\c1ccco1 | -6 | 9 | 1 | -6 | 1.1 | -3
CCOc1ccc2nc(NC(=O)Nc3ccccc3)sc2c1 | 3 | 11 | 0.9 | -12 | 1 | 15
COc1cc(S(=O)(=O)n2ccc(C)n2)c(OC)cc1Cl | 67* | 9 | 1 | -8 | 0.3 | 0
O=C(Cc1cccs1)N1CCCC(c2nc3c(nnn3Cc3cccc(Cl)c3)c(=O)[nH]2)C1 (centres undefined) | 66* | 1 | 0 | -3 | 0.3 | 96*
Cc1ccc(-c2nc3ccccc3n2C)o1 | 67* | -3 | 0.7 | 5 | 0.3 | 26
Cc1ccc(-c2cc(C(F)F)n3ncc(C(=O)N4CCN(c5cccc(C)c5C)CC4)c3n2)cc1 | 0 | 15 | 0.3 | -14 | 1 | 68*
CCc1nnc(NC(=O)CN2CCN(c3nc(-c4ccccc4)cs3)CC2)s1 | 49 | 5 | 0.4 | -1 | 0.5 | 64*
CCOC(=O)C1=C(C)N(c2nonc2NC(C)=O)C(N)=C(C#N)C1c1ccccc1F (centres undefined) | 73* | 7 | 0.3 | -8 | 0.3 | 73*
O=C(NCc1ccco1)c1ccc2c(=O)n(CCC3=CCCCC3)c(=O)[nH]c2c1 | 13 | 20 | 0.6 | -19 | 0.9 | 43
O=C(CSc1ncc(C(F)(F)F)cc1Cl)N1CCN(S(=O)(=O)c2ccc(Cl)cc2)CC1 | 79* | -24 | 1.6 | 23 | 0.2 | -57
C=CCNC(NC(=O)c1ccccc1)(C(=O)OCC)C(F)(F)F (centres undefined) | 64* | 1 | 0.8 | 0 | 0.4 | 20
Cc1ccc(C(=O)OCC(=O)Nc2ccccc2)cc1NC(=O)c1ccco1 | 26 | 13 | 0.8 | -13 | 0.7 | 15
COc1cc2c(cc1OC)-c1cc(NC3CCCCCCC3)nc(=O)n1CC2 | 38 | 3 | 0.5 | -3 | 0.6 | 51*
Cc1ccc(S(=O)(=O)C(CCC(=O)N2CCOCC2)S(=O)(=O)c2ccc(C)cc2)cc1 | 13 | 15 | 0.8 | -16 | 0.9 | 20
CC(C)N=Cc1c(O)[nH]c2ccccc12 | 5 | 2 | 0.5 | -2 | 0.9 | 54*
CC(=O)Nc1nc(C)c(-c2csc(Nc3ccc(O)cc3)n2)s1 | 6 | -2 | 0.2 | 0 | 0.9 | 76*
O=C(c1ccccc1)N(Cc1ccc2c(c1)OCO2)Cc1nc2ccccc2c(=O)[nH]1 | 92* | -3 | 0.1 | 3 | 0.1 | 90*
CS(=O)(=O)N(CC(=O)Nc1ccccc1C(=O)NCc1ccco1)c1ccc2c(c1)OCCO2 | 37 | -13 | 0.1 | 14 | 0.6 | 91*
CCOC(=O)c1cc2c(ccn2C)n1Cc1ccccc1C | 35 | -14 | 0.9 | 13 | 0.6 | 12
CCOc1cc(S(=O)(=O)N2CCCCCC2)ccc1F | 87* | -18 | 1.3 | 15 | 0.1 | -31
CCC1=Nc2cc(C(=O)NCCCOC)ccc2Sc2ccccc21 | 54* | 34 | 0.6 | -36 | 0.5 | 40
COC(=O)CSc1nc(C)c(C(C)=O)cc1C#N | -19 | . | 1.1 | . | 1.2 | -8
SMILES | CYP2C19 inh | sEH inh | CYP2C9 act | sEH activator | CYP2C19 act | CYP2C9 inhib
Cc1ccc(S(=O)(=O)NCCN2CCOCC2)cc1 | 20 | -10 | 1.1 | 7 | 0.8 | -6
CN=C(Nc1ccc(Cl)cc1)c1cccc(C(F)(F)F)c1 | 74* | 4 | 0.8 | -2 | 0.3 | 23
CCOC(=O)C(/C=C(\C#N)C(=O)OCC)=C(/N)N1CCN(c2c(C)cccc2C)CC1 | 16 | 21 | 1.1 | -18 | 0.8 | -10
S=c1[nH]nc(-c2ccncc2)n1Cc1ccccc1 | -6 | 2 | 0.7 | -2 | 1.1 | 31
CC1(C)CC(c2csc(N)n2)CCO1 (centres undefined) | -8 | 18 | 0.8 | -18 | 1.1 | 16
CC(C)CNS(=O)(=O)c1ccc(CCC(=O)NCc2ccco2)cc1 | . | -3 | . | 6 | . | .
COC(=O)c1ccnc(/C=N/O)c1 | . | -1 | . | 4 | . | .
Cc1ccc(C)c(NC(=O)c2ccc[n+](Cc3ccc([N+](=O)[O-])cc3)c2)c1 | -14 | -2 | 1.1 | 4 | 1.1 | -6
Cc1nc2cc(S(=O)(=O)N(C)C)ccc2n1-c1ccccc1 | 81* | . | 0.7 | . | 0.2 | 25
Cc1ccc(C)c(-n2nnnc2SCC(=O)c2ccc3c(c2)NC(=O)CO3)c1 | 56* | -8 | 2.5* | 9 | 0.4 | -154
COc1ccc(/C=N/NC(=O)c2ccn[nH]2)cc1COc1ccc(Cl)cc1 | 37 | -8 | 0.6 | 8 | 0.6 | 38
COc1ccc(NC(=O)C2CCCN2C(=O)Nc2ccccc2)cc1OC (centres undefined) | . | -1 | . | 1 | . | .
COc1ccc(NC(=O)C2C3C=CC(C3)C2C(=O)NCc2ccco2)cc1 (centres undefined) | 67* | -3 | 0.6 | 4 | 0.3 | 37
Cc1cc(C(=O)CSCc2nnc3n(CCC(C)C)c(=O)c4ccccc4n23)c(C)n1C | . | -5 | . | 7 | . | .
COc1ccc(OC)c(Nc2cc(C)nc3ccccc23)c1 | 56* | -10 | 0.5 | 10 | 0.4 | 50
CCCCCOC(=O)C1=C(C)N(C)C(=O)NC1c1cc(Br)c(O)c(OC)c1 (centres undefined) | 59* | -6 | 0.3 | 4 | 0.4 | 70*
CC(CCc1ccccc1)NC(=O)/C=C/c1ccccc1 (centres undefined) | 52* | -4 | 0.5 | 4 | 0.5 | 46
CCCC12CN3CC(C)(CN(C1)C3c1ccc(OC(C)C)cc1)C2=O (centres undefined) | 2 | . | 0.8 | . | 1 | 16
CC1(C)CC(=O)c2cc(OCC(=O)NCCN3CCOCC3)ccc2O1 | 13 | -9 | 0.9 | 12 | 0.9 | 7
COc1ccc2[nH]c(=O)c(CNc3cccc(C)c3)cc2c1 | 82* | 3 | 0.6 | -5 | 0.2 | 38
Cc1ccccc1CSCCNS(C)(=O)=O | 24 | -10 | 0.9 | 9 | 0.8 | 6
CCn1c2ccccc2c2cc(NC(=O)CSc3nnc(-c4cccc(Cl)c4)o3)ccc21 | 47 | -4 | 0.6 | 4 | 0.5 | 39
Cc1noc(C)c1COC(=O)CCC(=O)c1ccc(F)cc1 | 30 | 7 | 0.9 | -4 | 0.7 | 11
